PubChem BioAssay (NCATS)
Records with an inconclusive call do not appear. Active and inactive are the calls of the source. Calls follow the shape of the dose curve; as a rule, active = well fitted curve in the direction sought with a large enough effect; inconclusive = small, poorly fitted or top-dose-only effect, or another doubt; inactive = no such curve, though single readings can be large; an effect the other way counts as inactive or inconclusive.

Key:
[1] = Quantitative High-Throughput drug screen in 47 multiple myeloma cell lines against the NCATS MIPE library collection: AMO1_DSMZ cell viability assay (AID 1918927; also: nearly all actives have a fitted effect of over 30% in size)
In short: (§1)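 Inhibition of cell viability is measured here. Each line was plated at 500 cells per well, treated with MIPE 4.0 drugs, kept 48 hours at 37C, then assayed for ATP content by CellTiter-Glo luminescence.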

[2] = Quantitative High-Throughput drug screen in 47 multiple myeloma cell lines against the NCATS MIPE library collection: ARP1_JJKsccF8 cell viability assay (AID 1918928; also: nearly all actives have a fitted effect of over 40% in size)
In short: (§2)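 Cell viability inhibition in this qHTS is measured via ATP content (CellTiter-Glo) after 48 h drug exposure at 37 °C. Wells hold 500 cells; DMSO-treated wells define 100% and medium-only wells 0%.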

[3] = Quantitative High-Throughput drug screen in 47 multiple myeloma cell lines against the NCATS MIPE library collection: Karpas620_DSMZ cell viability assay (AID 1918959); also: nearly all actives have a fitted effect of over 30% in size
In short: (§3)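 Myeloma cells (500 per well) were exposed to MIPE 4.0 compounds by pin transfer and incubated 48 hours at 37C, 5% CO2. Viability was read as ATP by CellTiter-Glo luminescence, normalised to DMSO (100%) and media-only (0%) wells.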

[4] = Quantitative High-Throughput drug screen in 47 multiple myeloma cell lines against the NCATS MIPE library collection: KMM1_JCRB cell viability assay (AID 1918960); also: nearly all actives have a fitted effect of over 30% in size
In short: as §2

[5] = Quantitative High-Throughput drug screen in 47 multiple myeloma cell lines against the NCATS MIPE library collection: Karpas417_ECACC cell viability assay (AID 1918961); details: Karpas417 myeloma viability, CellTiter-Glo ATP luminescence, 48 h; viability (% of DMSO): at 45.8 µM (top of the series)
In short: (§4)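 CellTiter-Glo ATP luminescence gave viability after 48 h compound treatment at 37C of 500 multiple myeloma cells per well. Normalisation used DMSO-only wells as 100% and media-only wells as 0% viability; primary qHTS of approved and investigational drugs.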

[6] = Quantitative High-Throughput drug screen in 47 multiple myeloma cell lines against the NCATS MIPE library collection: KHM11_PLB cell viability assay (AID 1918962); also: nearly all actives have a fitted effect of over 35% in size
In short: as §3

[7] = Quantitative High-Throughput drug screen in 47 multiple myeloma cell lines against the NCATS MIPE library collection: JIM3_ECACC cell viability assay (AID 1918963; also: nearly all actives have a fitted effect of over 35% in size)
In short: as §3

[8] = Quantitative High-Throughput drug screen in 47 multiple myeloma cell lines against the NCATS MIPE library collection: INA6_PLB cell viability assay (AID 1918965; also: nearly all actives have a fitted effect of over 55% in size)
In short: as §4

[9] = Quantitative High-Throughput drug screen in 47 multiple myeloma cell lines against the NCATS MIPE library collection: H1112_PLB cell viability assay (AID 1918967; also: nearly all actives have a fitted effect of over 30% in size)
In short: as §1

[10] = Quantitative High-Throughput drug screen in 47 multiple myeloma cell lines against the NCATS MIPE library collection: Karpas25_ECACC cell viability assay (AID 1918968; also: nearly all actives have a fitted effect of over 35% in size)
In short: as §1

[11] = Quantitative High-Throughput drug screen in 47 multiple myeloma cell lines against the NCATS MIPE library collection: KMS12PE_JCRB cell viability assay (AID 1918972); also: nearly all actives have a fitted effect of over 30% in size
In short: as §4

[12] = Quantitative High-Throughput drug screen in 47 multiple myeloma cell lines against the NCATS MIPE library collection: KMS26_JCRB cell viability assay (AID 1918975); also: nearly all actives have a fitted effect of over 45% in size
In short: as §3

[13] = Quantitative High-Throughput drug screen in 47 multiple myeloma cell lines against the NCATS MIPE library collection: JIM1_ECACC cell viability assay (AID 1918964)
In short: as §1

[14] = Quantitative High-Throughput drug screen in 47 multiple myeloma cell lines against the NCATS MIPE library collection: JJN3_DSMZ cell viability assay (AID 1918966; also: nearly all actives have a fitted effect of over 50% in size)
In short: as §1

[15] = Quantitative High-Throughput drug screen in 47 multiple myeloma cell lines against the NCATS MIPE library collection: KMS27_JCRB cell viability assay (AID 1918970); also: nearly all actives have a fitted effect of over 30% in size
In short: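 CellTiter-Glo luminescence after 48 h drug exposure at 37 °C; 500 cells/well, 1536-well format, pin-tool compound addition; DMSO = 100%, media-only = 0% viability.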

[16] = Quantitative High-Throughput drug screen in 47 multiple myeloma cell lines against the NCATS MIPE library collection: KMS21BM_JCRB cell viability assay (AID 1918974); details: ATP luminescence, 48 h; viability: at 45.8 µM (top of the series) unless noted
In short: as §1

[17] = Quantitative High-Throughput drug screen in 47 multiple myeloma cell lines against the NCATS MIPE library collection: MMM1_PLB cell viability assay (AID 1918976); also: nearly all actives have a fitted effect of over 35% in size
In short: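 ATP-based CellTiter-Glo luminescence after 48 h drug exposure (37 °C, 5% CO2) of 500 myeloma cells per well. DMSO-only wells set 100% viability, media-only wells 0%; MIPE 4.0 library added by pin tool.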

[18] = Quantitative High-Throughput drug screen in 47 multiple myeloma cell lines against the NCATS MIPE library collection: ARD_JJKsccE7 cell viability assay (AID 1918929)
In short: as §1

[19] = Quantitative High-Throughput drug screen in 47 multiple myeloma cell lines against the NCATS MIPE library collection: KMS12BM_JCRB cell viability assay (AID 1918971); also: nearly all actives have a fitted effect of over 35% in size
In short: as §3

[20] = Quantitative High-Throughput drug screen in 47 multiple myeloma cell lines against the NCATS MIPE library collection: KMS20_JCRB cell viability assay (AID 1918973); also: nearly all actives have a fitted effect of over 45% in size
In short: as §1
Potency is read from the fitted curve at half-maximal effect.

COc1cc(NC(=O)c2ccc(-c3ccc(Cl)cc3)o2)cc(OC)c1
inactive: Potency [2] | Potency [12]
active: Potency [1] 7.43 µM | Potency [3] 20.9 µM | Potency [4] 16.6 µM | Potency [5] 2.96 µM | Potency [6] 14.8 µM | Potency [7] 11.8 µM | Potency [8] 8.33 µM | Potency [9] 2.96 µM | Potency [10] 2.96 µM | Potency [11] 20.9 µM

O=C(O)C(O)Cc1ccc(O)c(O)c1 (stereo not drawn)
inactive: Potency [1] | Potency [3] | Potency [7] | Potency [13] | Potency [9] | Potency [15] | Potency [11]
active: Potency [2] 23.5 µM | Potency [14] 23.5 µM | Potency [16] 8.3 nM | Potency [12] 20.9 µM | Potency [17] 5.26 µM

O=c1c(-c2ccc(O)cc2)coc2cc(OC3O[C@H](CO)[C@H](O)[C@H](O)[C@H]3O)cc(O)c12 (stereo partly drawn)
inactive: Potency [1] | Potency [13] | Potency [15]
active: Potency [2] 18.7 µM | Potency [7] 4.69 µM | Potency [8] 10.5 µM | Potency [17] 18.7 µM

NC(=O)[C@@H](CCC(F)(F)F)N(Cc1ccc(-c2ncon2)cc1F)S(=O)(=O)c1ccc(Cl)cc1
inactive: Potency [1] | Potency [18] | Potency [6] | Potency [15] | Potency [12]
active: Potency [8] 26.4 µM | Potency [19] 18.7 µM | Potency [17] 26.4 µM

Cc1ccc(Nc2cc(-c3cccc(N4C(=O)c5ccccc5C4=O)c3)ncn2)cc1NS(C)(=O)=O
active: Potency [1] 18.7 µM | Potency [18] 20.9 µM | Potency [5] 4.69 µM | Potency [7] 18.7 µM | Potency [8] 16.6 µM | Potency [14] 18.7 µM | Potency [9] 18.7 µM | Potency [10] 11.8 µM | Potency [19] 20.9 µM | Potency [11] 26.4 µM | Potency [20] 26.4 µM | Potency [17] 20.9 µM

COc1cc2c(cc1OC)CN(CCc1ccc(NC(=O)c3cc(OC)c(OC)cc3NC(=O)c3cnc4ccccc4c3)cc1)CC2
inactive: Potency [1] | Potency [18] | Potency [3] | Potency [4] | Potency [15] | Potency [11]
active: Potency [6] 20.9 µM | Potency [7] 23.5 µM | Potency [14] 0.526 µM | Potency [10] 8.33 µM | Potency [19] 10.5 µM | Potency [17] 2.35 µM

Cc1nnc(C(C)C)n1C1C[C@H]2CC[C@@H](C1)N2CC[C@H](NC(=O)C1CCC(F)(F)CC1)c1ccccc1 (stereo partly drawn)
inactive: Potency [1] | Potency [2] | Potency [7]
active: Potency [9] 14.8 µM | Potency [10] 18.7 µM

N[C@H](CSC(c1ccccc1)(c1ccccc1)c1ccccc1)C(=O)O
active: Potency [1] 23.5 µM | Potency [2] 13.2 µM | Potency [7] 10.5 µM | Potency [13] 14.8 µM | Potency [8] 7.43 µM | Potency [10] 11.8 µM | Potency [15] 18.7 µM

CC(=Cc1ccccc1)C=C1SC(=S)N(CC(=O)O)C1=O
active: Potency [15] 0.59 µM
inactive: Potency [1] | Potency [18] | Potency [4] | Potency [5] | Potency [6] | Potency [7] | Potency [8] | Potency [9] | Potency [10] | Potency [19] | Potency [11] | Potency [20] | Potency [12]

CS(=O)c1ccc(-c2nc(-c3ccc(F)cc3)c(-c3ccncc3)[nH]2)cc1 (stereo not drawn)
active: Potency [1] 30.3 µM | Potency [18] 42.9 µM | Potency [3] 34 µM | Potency [4] 34 µM | Potency [5] 3.82 µM | Potency [13] 34 µM | Potency [8] 3.4 µM | Potency [14] 2.15 µM | Potency [9] 48.1 µM | Potency [10] 8.55 µM | Potency [15] 21.5 µM | Potency [11] 21.5 µM | viability [16] 1.55% [at 92.2 µM]

CN(C)C1CCN(C(=O)c2ccc(NC(=O)Nc3nc(N4CCOCC4)nc(N4CCOCC4)n3)cc2)CC1
active: Potency [1] 1.18 µM | Potency [2] 0.0166 µM | Potency [5] 0.0662 µM | Potency [7] 0.209 µM | Potency [14] 0.0833 µM | Potency [19] 0.0083 µM | Potency [11] 0.105 µM | Potency [20] 0.105 µM | Potency [12] 0.0209 µM | Potency [17] 0.0235 µM

O=c1c(O)c(-c2ccc(O)cc2)oc2cc(O)cc(O)c12
active: Potency [1] 9.35 µM | Potency [18] 13.2 µM | Potency [4] 16.6 µM | Potency [5] 16.6 µM | Potency [8] 16.6 µM | Potency [9] 20.9 µM | Potency [10] 9.35 µM | Potency [11] 16.6 µM | Potency [20] 14.8 µM | Potency [16] 5900 nM

CCCCCNC(=O)N1CCC(CN(Cc2ccc(Cl)cc2)Cc2ccc([N+](=O)[O-])s2)C1 (stereo not drawn)
active: Potency [1] 18.7 µM | Potency [18] 20.9 µM | Potency [3] 18.7 µM | Potency [14] 23.5 µM | Potency [10] 20.9 µM | Potency [15] 20.9 µM | Potency [19] 23.5 µM | Potency [11] 18.7 µM | Potency [12] 23.5 µM | Potency [17] 20.9 µM

CCOC1OC(=O)C[C@H]1NC(=O)[C@@H]1CCCN1C(=O)[C@@H](NC(=O)c1ccc(N)c(Cl)c1)C(C)(C)C (stereo partly drawn)
active: Potency [1] 18.7 µM | Potency [18] 20.9 µM | Potency [3] 4.69 µM | Potency [4] 29.6 µM | Potency [15] 5.26 µM | Potency [11] 11.8 µM
inactive: Potency [5] | Potency [7] | Potency [8] | Potency [9] | Potency [19]
